Among all 320,000 compounds or so, about 1,100 (0.34%) were called active. What follows is part of a selection rich in actives, with near analogues and random picks from the rest. A number with no mark means an inactive call.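 Rule for the calls: active = GFP response vs DMSO above a set limit, about the screen mean plus 3 SD (cut at about 150% in these data); inconclusive = under 70 cell events counted for the yeast strain; inactive = the rest.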
Assay: modulators of LAP4-GFP expression in yeast, primary screen, S. cerevisiae, multiplex flow cytometry, MLPCN library (AID 2023)
Settings: 3 h, at 10 µM, active compounds read high
Compound `Cc1cccc2c(CCN)c[nH]c12` has a GFP response vs DMSO of 105%.
With `CN(C)C(=O)NC(O)C(Cl)(Cl)Cl` (stereo not given) the GFP response vs DMSO was 108%.
Compound `CNCC[C@H](Oc1ccc(C(F)(F)F)cc1)c1ccccc1` has a GFP response vs DMSO of 106%.
With `COc1ccc(N2C(=O)/C(=C/c3ccco3)C(=O)NC2=S)cc1` the GFP response vs DMSO was 170% (active).
Work on `CC1CCC(N(C)C2CCN(C)CC2)CC1` (stereo not given) yielded a GFP response vs DMSO of 94.4%.
With `COc1ccc(CN2C(=O)NC(=O)/C(=C\c3ccc(OC)c(OC)c3OC)C2=O)cc1` the GFP response vs DMSO was 109%.
`O=C1NC(=O)N(CCc2ccc(F)cc2)C(=O)/C1=C/C=C/c1ccccc1` gave a GFP response vs DMSO of 111%.
`O=C1NC(=O)N(Cc2ccco2)C(=O)/C1=C\c1cccn1CCOc1ccccc1` gave a GFP response vs DMSO of 111%.
`COc1cccc(N2C(=O)NC(=O)/C(=C\c3cn(C)c4ccccc34)C2=O)c1` gave a GFP response vs DMSO of 104%.
`C/C(CCc1c[nH]c2ccccc12)=N\O` showed a GFP response vs DMSO of 102%.
For `O=C1NC(=O)N(Cc2ccco2)C(=O)/C1=C\c1ccc(-c2ccc(F)cc2)o1`, the GFP response vs DMSO was 182% (active).
With `NCCc1c[nH]c2ccc(O)cc12` the GFP response vs DMSO was 307% [may fluoresce violet] (active).
For `COc1ccc(C2N3CC(C)(C)CN23)cc1` (stereo not given), the GFP response vs DMSO was 95% [median GFP as percent of DMSO wells].
Work on `O=C(Cc1ccccc1)N1CCN(C2CCCCCC2)CC1` yielded a GFP response vs DMSO of 95.7%.
For `Cc1ccc(S(=O)(=O)N(C)c2ccc(C(=O)NCC3(N(C)C)CCCCC3)cc2)cc1`, the GFP response vs DMSO was 91.7%.

— PubChem BioAssay AID2023 (NMMLSC, 2009)
